PubChem BioAssay (NCATS)
Results filed as inconclusive are left out. A call without a number means that no potency is given here. Activity calls are given as the source filed them. Calls follow the shape of the dose curve; as a rule, active = well fitted curve in the direction sought with a large enough effect; inconclusive = small, poorly fitted or top-dose-only effect, or another doubt; inactive = no such curve, though single readings can be large; an effect the other way counts as inactive or inconclusive.

Key:
[1] = molecular target: Glutathione peroxidase 1 (Homo sapiens) (UniProt P07203); assay: Primary qHTS Assay for Inhibitors of Recombinant Selenoprotein Glutathione Peroxidase 1 (GPX1) (AID 1845191); also: nearly all actives have a fitted effect of over 65% in size
Glutathione peroxidase 1 (Homo sapiens), sequence (P07203 whole entry, looked up): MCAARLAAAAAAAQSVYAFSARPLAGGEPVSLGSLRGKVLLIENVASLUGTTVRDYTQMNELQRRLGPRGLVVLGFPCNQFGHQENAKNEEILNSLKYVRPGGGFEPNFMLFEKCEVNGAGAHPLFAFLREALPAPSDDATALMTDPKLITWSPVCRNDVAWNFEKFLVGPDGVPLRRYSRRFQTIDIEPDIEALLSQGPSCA
Procedure, shortened: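 GPX1 10 nM, GR 100 nM, GSH 1 mM, NADPH 0.5 mM, CHP 0.5 mM (final). 30-min cpd preincubation, RT. Ex340/Em450 read t=0, t=15 min.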

[2] = molecular target: Phospholipid hydroperoxide glutathione peroxidase GPX4 (Homo sapiens) (UniProt P36969); assay: Primary qHTS Assay for Inhibitors of Recombinant Selenoprotein Glutathione Peroxidase 4 (GPX4) (AID 1845192); also: nearly all actives have a fitted effect of over 65% in size; also: potency is read from the fitted curve at half-maximal effect
Phospholipid hydroperoxide glutathione peroxidase GPX4 (Homo sapiens), sequence (P36969 whole entry, looked up): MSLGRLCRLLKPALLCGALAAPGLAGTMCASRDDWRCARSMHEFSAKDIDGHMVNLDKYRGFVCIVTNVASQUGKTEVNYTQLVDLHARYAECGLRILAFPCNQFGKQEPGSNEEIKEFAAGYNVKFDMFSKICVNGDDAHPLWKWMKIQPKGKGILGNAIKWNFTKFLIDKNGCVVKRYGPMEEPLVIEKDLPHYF
Procedure, shortened: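 qHTS, GR-coupled: GPX4 200 nM + cpd 30 min RT → GSH 1 mM, NADPH 0.5 mM, GR 100 nM → CHP 0.5 mM start; fluor 340/450 at t0 and t15 min; no-enzyme wells as control.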

[3] = molecular target: Luciferin 4-monooxygenase (Photinus pyralis) (UniProt P08659); assay: Primary firefly luciferase (FLuc) qHTS assay for identification of artifact compounds. (AID 1845220); details: outcome: dose series up to 54.1 µM; also: nearly all actives have a fitted effect of over 60% in size
Procedure, shortened: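 In this counter-screen for luciferase artifacts, test compounds met substrate (10 uM each luciferin and ATP) before 10 nM enzyme started the reaction. Light output was measured 5 min later.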

[4] = Primary fluorescence-based thiol-reactive (MSTI) qHTS assay for identification of artifact compounds. (AID 1845221);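 also: series mostly up to about 54 µM; thiol-reactive compounds lower the probe fluorescence signal; nearly all actives have a fitted effect of over 65% in size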
Procedure, shortened: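 Curve-fitted percent inhibition (4-parameter Hill) derived from fluorescence, Ex 525/Em 598 nm, scaled with Acetyl-MSTI and MSTI; 1 h incubation at room temperature.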

[5] = tested on: Nanoluciferase (engineered Oplophorus gracilirostris luciferase); assay: Primary Nanoluciferase (NLuc) qHTS assay for identification of artifact compounds. (AID 1845222);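 also: NLuc secreted into diluted conditioned medium of S16 cells; series mostly up to about 54 µM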
Procedure, shortened: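 Using secreted nanoluciferase in S16 culture medium (0.22 um filtered, 1:55 dilution), compounds were preincubated 15 min at RT. Signal was generated with Nano-Glo reagent (1:100) over 5 min.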

[6] = Primary redox qHTS assay for identification of artifact compounds. (AID 1845223)
Procedure, shortened: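 Redox-cycling detection via DTT (250 uM final) oxidation coupled to Amplex Red (25 uM)/HRP (250 mU/mL) in HBSS. 15 min preincubation plus 30 min after DTT, room temperature. Ex/Em 525/598 nm; 4-parameter Hill fit against DMSO and 10 uM DA3003.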

SMILES: CC(C)(C)NC[C@H](O)COc1cccc2c1CCCC2=O
- Potency [1]: inactive
- Potency [2]: inactive

SMILES: CC(=O)Nc1ccc(OC(=O)c2ccccc2OC(C)=O)cc1
- Potency [1]: inactive
- Potency [2]: inactive

SMILES: C[C@H]1O[C@@H](O[C@H]2CC[C@@]3(C)[C@H](CC[C@@H]4[C@@H]3C[C@@H](O)[C@]3(C)[C@@H](C5=CC(=O)OC5)CC[C@]43O)C2)C[C@H](O)[C@@H]1O[C@H]1C[C@H](O)[C@H](O[C@H]2C[C@H](O)[C@H](O[C@@H]3O[C@H](CO)[C@@H](O)[C@H](O)[C@H]3O)[C@@H](C)O2)[C@@H](C)O1
- Potency [1]: inactive
- Potency [2]: inactive

SMILES: C[N+]12CCC(CC1)C(OC(=O)C(O)(c1ccccc1)c1ccccc1)C2 (stereo not drawn)
- Potency [1]: inactive
- Potency [2]: inactive

SMILES: O=C(Oc1cccc2cccnc12)c1ccccc1
- Potency [1]: inactive
- Potency [2]: inactive

SMILES: OC[C@H]1O[C@@H](Oc2ccc(O)cc2)[C@H](O)[C@@H](O)[C@@H]1O
- Potency [1]: inactive
- Potency [2]: inactive

SMILES: C#C[C@]1(OC(C)=O)CC[C@H]2[C@@H]3CCC4=C/C(=N/O)CC[C@@H]4[C@H]3CC[C@@]21CC
- Potency [1]: inactive
- Potency [2]: inactive

SMILES: CN1CCc2cccc3c2[C@H]1Cc1ccc(O)c(O)c1-3
- Potency [1]: inactive
- Potency [2]: inactive

SMILES: CN1CCC(OC(c2ccccc2)c2ccccc2)CC1
- Potency [1]: inactive
- Potency [2]: inactive

SMILES: CC(C)[C@@H]1CC[C@@H](C)CC1=O
- Potency [1]: inactive
- Potency [2]: inactive

SMILES: CCc1nn(CCCN2CCN(c3cccc(Cl)c3)CC2)c(=O)n1CCOc1ccccc1
- Potency [1]: inactive
- Potency [2]: inactive

SMILES: C[C@@H](O)[C@H]1C(=O)N2C(C(=O)O)=C(S[C@@H]3CN[C@H](CNS(N)(=O)=O)C3)[C@H](C)[C@H]12
- Potency [1]: inactive
- Potency [2]: inactive

SMILES: CC(=O)Nc1ccc(S(=O)(=O)Nc2ccc([N+](=O)[O-])cc2)cc1
- Potency [1]: inactive
- Potency [2]: inactive

SMILES: COc1ccc(C(Cl)=C(c2ccc(OC)cc2)c2ccc(OC)cc2)cc1
- Potency [1]: inactive
- Potency [2]: inactive

SMILES: C=C[C@H]1CN2CC[C@H]1C[C@@H]2[C@@H](O)c1ccnc2ccc(OC)cc12
- Potency [1]: inactive
- Potency [2]: inactive

SMILES: O=c1[nH]c(=O)n([C@H]2C[C@H](O)[C@@H](CO)O2)cc1F
- Potency [1]: inactive
- Potency [2]: inactive

SMILES: C#C[C@]1(O)CC[C@H]2[C@@H]3CCc4cc(OC)ccc4[C@H]3CC[C@@]21C
- Potency [1]: inactive
- Potency [2]: inactive

SMILES: CC(=O)OCC(=O)[C@H]1CC[C@H]2[C@@H]3CCC4=CC(=O)CC[C@]4(C)[C@H]3CC[C@]12C
- Potency [1]: inactive
- Potency [2]: inactive

SMILES: CC(C)Nc1cccnc1N1CCN(C(=O)c2cc3cc(NS(C)(=O)=O)ccc3[nH]2)CC1
- Potency [1]: inactive
- Potency [2]: inactive

SMILES: NS(=O)(=O)c1cc(C(=O)O)cc(N2CCCC2)c1Oc1ccccc1
- Potency [1]: inactive
- Potency [2]: inactive

SMILES: C#C[C@]1(O)CC[C@H]2[C@@H]3CCC4=Cc5oncc5C[C@]4(C)[C@H]3CC[C@@]21C
- Potency [1]: inactive
- Potency [2]: inactive

SMILES: O=S(=O)(O)c1ccc(O)cc1
- Potency [1]: inactive
- Potency [2]: inactive

SMILES: CCC1Nc2cc(Cl)c(S(N)(=O)=O)cc2S(=O)(=O)N1 (stereo not drawn)
- Potency [1]: inactive
- Potency [2]: inactive

SMILES: c1ccc(-c2nc[nH]c2-c2ccccc2)cc1
- Potency [1]: inactive
- Potency [2]: inactive

SMILES: CC(CNC1CCCCC1)OC(=O)c1ccccc1 (stereo not drawn)
- Potency [1]: inactive
- Potency [2]: inactive

SMILES: Nc1ccc(S(=O)(=O)Nc2cnc3ccccc3n2)cc1
- Potency [1]: inactive
- Potency [2]: inactive

SMILES: CCOc1ccc(NC(C)=O)cc1
- Potency [1]: inactive
- Potency [2]: inactive

SMILES: CC(C)(C)NCC(O)COc1cccc2c1C[C@H](O)[C@H](O)C2 (stereo partly drawn)
- Potency [1]: inactive
- Potency [2]: inactive

SMILES: CC(C(=O)O)c1cccc(Oc2ccccc2)c1 (stereo not drawn)
- Potency [1]: inactive
- Potency [2]: inactive

SMILES: COc1cc(N)c(Cl)cc1C(=O)NC1CCN(Cc2ccccc2)CC1
- Potency [1]: inactive
- Potency [2]: inactive

SMILES: CC(O)Cn1cnc2c1c(=O)n(C)c(=O)n2C (stereo not drawn)
- Potency [1]: inactive
- Potency [2]: inactive

SMILES: CC(=O)Nc1ccc(CC(=O)O)cc1
- Potency [1]: inactive
- Potency [2]: inactive

SMILES: CO[C@H]1C=CO[C@@]2(C)Oc3c(C)c(O)c4c(O)c(c(/C=N/N5CCN(C)CC5)c(O)c4c3C2=O)NC(=O)/C(C)=C\C=C[C@H](C)[C@H](O)[C@@H](C)[C@@H](O)[C@@H](C)[C@H](OC(C)=O)[C@@H]1C
- Potency [1]: inactive
- Potency [2]: 17.8 µM (active)

SMILES: CCOc1cc(OCC)c(C(=O)CCC(=O)O)cc1OCC
- Potency [1]: inactive
- Potency [2]: inactive

SMILES: N/C(=N\N=C\c1ccc(Cl)cc1)N/N=C/c1ccc(Cl)cc1
- Potency [1]: inactive
- Potency [2]: inactive

SMILES: C#C[C@]1(O)CC[C@H]2[C@@H]3CCC4=CC(=O)CC[C@@H]4[C@H]3CC[C@@]21CC
- Potency [1]: inactive
- Potency [2]: inactive

SMILES: O=C1c2cccc3c2[C@H](CCC3)CN1[C@@H]1CN2CCC1CC2
- Potency [2]: inactive

SMILES: C[N+]1(CC2COC(c3ccccc3)(C3CCCCC3)O2)CCCCC1 (stereo not drawn)
- Potency [1]: inactive
- Potency [2]: inactive

SMILES: CCCCCCCCCCCCCC(=O)OC(C)C
- Potency [1]: inactive
- Potency [2]: inactive

SMILES: C=C1c2cccc(O)c2C(O)=C2C(=O)[C@]3(O)C(O)=C(C(N)=O)C(=O)[C@@H](N(C)C)[C@@H]3[C@@H](O)[C@H]12
- Potency [2]: 11.2 µM (active)

SMILES: Cc1ccc(O)c([C@H](CCN(C(C)C)C(C)C)c2ccccc2)c1
- Potency [1]: inactive
- Potency [2]: inactive

SMILES: O=C(Nc1cccc(C2=NCCN2)c1)Nc1cccc(C2=NCCN2)c1
- Potency [1]: inactive
- Potency [2]: inactive

SMILES: CN(C)CCOC(c1ccc(Cl)cc1)c1ccccn1 (stereo not drawn)
- Potency [2]: inactive

SMILES: O=C(Nc1ccc([N+](=O)[O-])cc1)Nc1ccc([N+](=O)[O-])cc1
- Potency [1]: inactive
- Potency [2]: inactive

SMILES: FC(F)(F)C(F)(F)C(F)(F)C(F)(F)C(F)(F)C(F)(F)C(F)(F)C(F)(F)Br
- Potency [1]: inactive
- Potency [2]: inactive

SMILES: CCCc1ncc(C[n+]2ccccc2C)c(N)n1
- Potency [1]: inactive
- Potency [2]: inactive

SMILES: CCOC(=O)[C@H](CCc1ccccc1)N[C@@H](C)C(=O)N1[C@H](C(=O)O)C[C@@H]2CCC[C@@H]21
- Potency [1]: inactive
- Potency [2]: inactive

SMILES: Nc1nc(-c2ccccc2)c(Br)c(=O)[nH]1
- Potency [2]: inactive

SMILES: Cc1cc(NS(=O)(=O)c2ccc(N)cc2)nc(C)n1
- Potency [1]: inactive
- Potency [2]: inactive

SMILES: CNCCc1ccccn1
- Potency [1]: inactive
- Potency [2]: inactive

SMILES: C[N+]1(C)CCC(=C(c2ccccc2)c2ccccc2)CC1
- Potency [1]: inactive
- Potency [2]: inactive

SMILES: CCO[C@@H]1O[C@H](C(COCc2ccccc2)OCc2ccccc2)[C@H](OCc2ccccc2)[C@H]1O (stereo partly drawn)
- Potency [2]: inactive

SMILES: N[C@H](C(=O)O)[C@@H](O)c1ccc(O)c(O)c1
- Potency [1]: inactive
- Potency [2]: inactive

SMILES: CC[N+](C)(CC)CCOC(=O)C(O)(c1ccccc1)C1CCCCC1 (stereo not drawn)
- Potency [2]: inactive

SMILES: Cn1c(=O)c2[nH]c(Br)nc2n(C)c1=O
- Potency [2]: inactive

SMILES: CNCCCCOc1ccccc1Cc1ccccc1
- Potency [2]: inactive

SMILES: NC(=O)c1ccccc1O
- Potency [2]: inactive

SMILES: C[C@@]12C(=O)OC(=O)[C@]1(C)C1CCC2O1
- Potency [1]: inactive
- Potency [2]: inactive

SMILES: Nc1nc(Cl)nc2c1ncn2[C@@H]1O[C@H](CO)[C@@H](O)[C@@H]1F
- Potency [1]: inactive
- Potency [2]: inactive

SMILES: CC[C@]12CCCN3CCc4c(n(c5ccccc45)C(=O)C1)[C@@H]32
- Potency [1]: inactive
- Potency [2]: inactive
- outcome [3]: inactive
- outcome [4]: inactive
- outcome [5]: inactive
- outcome [6]: inactive

SMILES: Cc1ccccc1OCC(O)CO (stereo not drawn)
- Potency [1]: inactive
- Potency [2]: inactive

SMILES: CCCCC(CC)COC(=O)/C=C/c1ccc(OC)cc1 (stereo not drawn)
- Potency [2]: inactive

SMILES: C=C[C@H]1CN2CC[C@H]1C[C@H]2[C@H](O)c1ccnc2ccc(OC)cc12
- Potency [1]: inactive
- Potency [2]: inactive
- outcome [3]: inactive
- outcome [4]: inactive
- outcome [5]: inactive
- outcome [6]: inactive

SMILES: CC(C)Cc1ccc(CC(=O)O)cc1
- Potency [1]: inactive
- Potency [2]: inactive

SMILES: CCC(Cc1c(I)cc(I)c(N)c1I)C(=O)O (stereo not drawn)
- Potency [1]: inactive
- Potency [2]: inactive

SMILES: CCCCC(CC)CN1CN(CC(CC)CCCC)CC(C)(N)C1 (stereo not drawn)
- Potency [1]: inactive
- Potency [2]: inactive

SMILES: O=C1[C@H](CC[C@H](O)c2ccc(F)cc2)[C@@H](c2ccc(O)cc2)N1c1ccc(F)cc1
- Potency [1]: inactive
- Potency [2]: inactive
- outcome [3]: inactive
- outcome [4]: inactive
- outcome [5]: inactive
- outcome [6]: inactive

SMILES: c1ccc(CC2=NCCN2)cc1
- Potency [1]: inactive
- Potency [2]: inactive

SMILES: CCCCCCCCCCCCSCCOCCO
- Potency [2]: inactive

SMILES: O=C(CCCN1CC=C(n2c(=O)[nH]c3ccccc32)CC1)c1ccc(F)cc1
- outcome [3]: inactive
- outcome [4]: inactive
- outcome [5]: inactive
- outcome [6]: inactive
